This passage reports Potency results from PubChem BioAssay (Tox21).

Results filed as inconclusive are left out. Entries that show only a call come without a potency. The source made the active and inactive calls. Unless noted, calls follow the shape of the dose curve; as a rule, active = well fitted curve in the direction sought with a large enough effect in the repeat runs; inconclusive = weak or mixed curves; inactive = no such curve, though single readings can be large; an effect the other way counts as inactive or inconclusive.

Androgen receptor (Homo sapiens), sequence (P10275 whole entry, looked up): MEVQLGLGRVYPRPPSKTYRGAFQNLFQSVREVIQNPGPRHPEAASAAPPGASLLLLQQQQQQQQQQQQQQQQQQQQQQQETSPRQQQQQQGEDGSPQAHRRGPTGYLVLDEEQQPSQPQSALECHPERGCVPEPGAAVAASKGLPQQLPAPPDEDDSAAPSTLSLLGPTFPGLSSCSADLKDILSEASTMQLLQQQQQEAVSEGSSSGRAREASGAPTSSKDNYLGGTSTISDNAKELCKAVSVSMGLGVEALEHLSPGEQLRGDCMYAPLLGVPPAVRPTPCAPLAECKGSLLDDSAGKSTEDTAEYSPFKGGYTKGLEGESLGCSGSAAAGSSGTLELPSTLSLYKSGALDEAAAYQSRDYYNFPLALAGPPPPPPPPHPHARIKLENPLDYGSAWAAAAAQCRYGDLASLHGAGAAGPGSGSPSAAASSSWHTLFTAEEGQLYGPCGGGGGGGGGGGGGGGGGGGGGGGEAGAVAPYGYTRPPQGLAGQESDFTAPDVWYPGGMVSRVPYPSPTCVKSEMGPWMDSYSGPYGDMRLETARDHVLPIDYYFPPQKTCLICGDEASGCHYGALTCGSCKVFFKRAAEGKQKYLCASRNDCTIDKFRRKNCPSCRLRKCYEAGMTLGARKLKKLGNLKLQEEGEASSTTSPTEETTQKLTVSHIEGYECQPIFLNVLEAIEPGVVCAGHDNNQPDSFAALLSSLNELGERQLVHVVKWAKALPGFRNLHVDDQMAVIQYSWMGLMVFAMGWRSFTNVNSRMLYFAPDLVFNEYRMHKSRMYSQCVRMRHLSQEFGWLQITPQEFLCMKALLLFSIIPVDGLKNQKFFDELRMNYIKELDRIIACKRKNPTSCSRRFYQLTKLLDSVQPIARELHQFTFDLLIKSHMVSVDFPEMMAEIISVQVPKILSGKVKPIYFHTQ

One test has as its target Androgen receptor (Homo sapiens) (UniProt P10275). As to the kind of experiment: qHTS assay to identify small molecule antagonists of the androgen receptor (AR) signaling pathway (AID 743035; active = well fitted inhibition curve with a large enough effect in the signal ratio in the repeat runs, not every such curve was filed as active; the % refers to the signal ratio; also: potency is read from the fitted curve at half-maximal effect). As to conditions: HEK293 AR-UAS-bla, R1881-stimulated, beta-lactamase FRET, 16 h; series mostly up to 58.5 µM. In short, it runs like this:
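HEK293 cells stably carrying a UAS-driven beta-lactamase reporter (AR-UAS-bla GripTite) were plated for 4 h at 37C, then given compound and the agonist R1881 and incubated 16 h. Reporter activity was read by LiveBLAzer B/G FRET fluorescence after 2 h at room temperature.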
(qHTS replaces the single test concentration by a dilution series.)
As for `CS(=O)(=O)OCC(O)C(O)COS(C)(=O)=O` (stereo not drawn), the Potency result was “inactive”.

For `CCC(Cc1c(I)cc(I)c(O)c1I)C(=O)O` (stereo not drawn), the Potency result was “inactive”.

Take `CC(CN(C)C)CN1c2ccccc2S(=O)(=O)c2ccccc21` (stereo not drawn): the Potency entry is “inactive”.

As for `COc1cc2c(cc1OC)[C@@H](c1ccccc1)CN(C)CC2`, the Potency result is “inactive”.

With `NCCCC[C@H](N)C(=O)O`, the Potency entry is “inactive”.

With `CCCC(=O)N1CCCN(c2nc(N)c3cc(OC)c(OC)cc3n2)CC1`, the Potency entry is “inactive”.

On to `CCCOc1cc(N)ccc1C(=O)OCCN(CC)CC`, for which the Potency result was “inactive”.

On to `CC(C)CCC[C@@H](C)[C@H]1CC(=O)C2=C3CC[C@H]4C[C@@H](O)CC[C@]4(C)[C@H]3CC[C@@]21C`, for which the Potency entry is “inactive”.

Take `CCC(CN)CC(C)CCNCC(O)CNCC(C)CC(CC)CN` (stereo not drawn): the Potency result is “inactive”.

Turning to `OCC(O)COc1ccc(Cl)cc1` (stereo not drawn), the Potency result is “inactive”.

As for `N[C@@H](C(=O)N[C@@H]1C(=O)N2C(C(=O)O)=C(CSc3cn[nH]n3)CS[C@H]12)c1ccc(O)cc1`, the Potency result was “inactive”.

As for `C#C[C@]1(O)CC[C@H]2[C@@H]3CCC4=C/C(=N/O)CC[C@@H]4[C@H]3CC[C@@]21CC`, the Potency was 26.8 µM (active).

The next test shares this target. The experiment in a line: qHTS assay to identify small molecule agonists of the androgen receptor (AR) signaling pathway (AID 743036; active = well fitted activation curve with a large enough effect in the signal ratio in the repeat runs, with a control signal flat, not every such curve was filed as active; the % refers to the signal ratio; also: potency is read from the fitted curve at half-maximal effect). The following applies: HEK293 AR-UAS-bla GripTite, beta-lactamase FRET ratio, 16 h; series mostly up to 62.4 µM. The gist of the method:
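In this Tox21 qHTS, 2,000 HEK293 AR-bla cells per well were incubated with compounds for 16 h at 37C and 5% CO2. Fluorescence intensity was recorded 2 h after adding LiveBLAzer B/G FRET substrate at room temperature.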
In the case of `CS(=O)(=O)OCC(O)C(O)COS(C)(=O)=O` (stereo not drawn), the Potency result is “inactive”.

With `CCC(Cc1c(I)cc(I)c(O)c1I)C(=O)O` (stereo not drawn), the Potency entry was “inactive”.

On to `CC(CN(C)C)CN1c2ccccc2S(=O)(=O)c2ccccc21` (stereo not drawn), for which the Potency entry was “inactive”.

`COc1cc2c(cc1OC)[C@@H](c1ccccc1)CN(C)CC2`: the Potency result was “inactive”.

Consider `NCCCC[C@H](N)C(=O)O`, for which the Potency result was “inactive”.

For `CCCC(=O)N1CCCN(c2nc(N)c3cc(OC)c(OC)cc3n2)CC1`, the Potency result was “inactive”.

As for `CCCOc1cc(N)ccc1C(=O)OCCN(CC)CC`, the Potency result was “inactive”.

`CC(C)CCC[C@@H](C)[C@H]1CC(=O)C2=C3CC[C@H]4C[C@@H](O)CC[C@]4(C)[C@H]3CC[C@@]21C`: the Potency entry was “inactive”.

For `CCC(CN)CC(C)CCNCC(O)CNCC(C)CC(CC)CN` (stereo not drawn), the Potency entry was “inactive”.

Regarding `OCC(O)COc1ccc(Cl)cc1` (stereo not drawn), the Potency entry was “inactive”.

For `N[C@@H](C(=O)N[C@@H]1C(=O)N2C(C(=O)O)=C(CSc3cn[nH]n3)CS[C@H]12)c1ccc(O)cc1`, the Potency entry is “inactive”.

Turning to `C#C[C@]1(O)CC[C@H]2[C@@H]3CCC4=C/C(=N/O)CC[C@@H]4[C@H]3CC[C@@]21CC`, the Potency was 4.25 µM (active).

For the next test the target is unchanged. As to the kind of experiment: qHTS assay to identify small molecule agonists of the androgen receptor (AR) signaling pathway using the MDA cell line (AID 743040; also: nearly all actives have a fitted effect of over 20% in size; also: potency is read from the fitted curve at half-maximal effect). The following applies: MDA-kb2 AR-luc cells, MMTV luciferase, 16 h; series mostly up to 70.3 µM. The gist of the method: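 MDA-kb2 breast carcinoma cells stably carrying an MMTV-driven luciferase reporter (AR- and GR-responsive) were seeded and held 5 h at 37C, 0% CO2, then exposed to compounds in DMSO for 16 h. Luminescence was read 30 min after ONE-Glo addition.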
On to `CS(=O)(=O)OCC(O)C(O)COS(C)(=O)=O` (stereo not drawn), for which the Potency entry is “inactive”.

For the compound `CCC(Cc1c(I)cc(I)c(O)c1I)C(=O)O` (stereo not drawn), the Potency entry was “inactive”.

With `CC(CN(C)C)CN1c2ccccc2S(=O)(=O)c2ccccc21` (stereo not drawn), the Potency result is “inactive”.

With `COc1cc2c(cc1OC)[C@@H](c1ccccc1)CN(C)CC2`, the Potency entry was “inactive”.

Take `NCCCC[C@H](N)C(=O)O`: the Potency entry was “inactive”.

In the case of `CCCC(=O)N1CCCN(c2nc(N)c3cc(OC)c(OC)cc3n2)CC1`, the Potency entry was “inactive”.

With `CCCOc1cc(N)ccc1C(=O)OCCN(CC)CC`, the Potency result was “inactive”.

Turning to `CC(C)CCC[C@@H](C)[C@H]1CC(=O)C2=C3CC[C@H]4C[C@@H](O)CC[C@]4(C)[C@H]3CC[C@@]21C`, the Potency result is “inactive”.

Consider `CCC(CN)CC(C)CCNCC(O)CNCC(C)CC(CC)CN` (stereo not drawn), for which the Potency result was “inactive”.

`OCC(O)COc1ccc(Cl)cc1` (stereo not drawn): the Potency entry was “inactive”.

On to `N[C@@H](C(=O)N[C@@H]1C(=O)N2C(C(=O)O)=C(CSc3cn[nH]n3)CS[C@H]12)c1ccc(O)cc1`, for which the Potency entry is “inactive”.

Take `C#C[C@]1(O)CC[C@H]2[C@@H]3CCC4=C/C(=N/O)CC[C@@H]4[C@H]3CC[C@@]21CC`: the Potency is 0.0335 µM (active).

Tested on in a further test: not listed separately
The experiment in a line: qHTS assay to identify small molecule antagonists of the androgen receptor (AR) signaling pathway using the MDA cell line - cell viability counter screen (AID 743041; also: nearly all actives have a fitted effect of over 45% in size). The following applies: MDA-kb2 viability, CellTiter-Fluor, 16 h, cells co-treated with R1881 androgen agonist; series mostly up to 70.3 µM. In short, it runs like this: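 MDA-kb2 AR-luc human breast carcinoma cells (MMTV-luciferase, AR/GR responsive) were treated with compounds plus R1881 agonist for 16 h at 37 °C. Viability was read as CellTiter-Fluor fluorescence in the same wells as the reporter assay.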
For `CS(=O)(=O)OCC(O)C(O)COS(C)(=O)=O` (stereo not drawn), the Potency entry was “inactive”.

As to `CCC(Cc1c(I)cc(I)c(O)c1I)C(=O)O` (stereo not drawn), the Potency result was “inactive”.

With `CC(CN(C)C)CN1c2ccccc2S(=O)(=O)c2ccccc21` (stereo not drawn), the Potency entry was “inactive”.

For the compound `COc1cc2c(cc1OC)[C@@H](c1ccccc1)CN(C)CC2`, the Potency result is “inactive”.

For the compound `NCCCC[C@H](N)C(=O)O`, the Potency result was “inactive”.

For the compound `CCCC(=O)N1CCCN(c2nc(N)c3cc(OC)c(OC)cc3n2)CC1`, the Potency result was “inactive”.

With `CCCOc1cc(N)ccc1C(=O)OCCN(CC)CC`, the Potency result was “inactive”.

`CC(C)CCC[C@@H](C)[C@H]1CC(=O)C2=C3CC[C@H]4C[C@@H](O)CC[C@]4(C)[C@H]3CC[C@@]21C`: the Potency entry was “inactive”.

With `CCC(CN)CC(C)CCNCC(O)CNCC(C)CC(CC)CN` (stereo not drawn), the Potency entry was “inactive”.

In the case of `OCC(O)COc1ccc(Cl)cc1` (stereo not drawn), the Potency entry is “inactive”.

Consider `N[C@@H](C(=O)N[C@@H]1C(=O)N2C(C(=O)O)=C(CSc3cn[nH]n3)CS[C@H]12)c1ccc(O)cc1`, for which the Potency result is “inactive”.

The target in a further test is Androgen receptor (Homo sapiens) (UniProt P10275). As to the kind of experiment: qHTS assay to identify small molecule antagonists of the androgen receptor (AR) signaling pathway using the MDA cell line (AID 743042; also: nearly all actives have a fitted effect of over 55% in size). The following applies: MDA-kb2 AR-luc, MMTV luciferase, R1881 antagonist, 16 h; series mostly up to 70.3 µM. The gist of the method:
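MDA-kb2 cells (human breast carcinoma, stably carrying an MMTV-luciferase reporter responsive to AR and GR) were plated at 3,000 cells/well and preincubated 5 hr at 37C, then given compound plus R1881 agonist for 16 h. ONE-Glo luminescence was read.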
On to `CS(=O)(=O)OCC(O)C(O)COS(C)(=O)=O` (stereo not drawn), for which the Potency result is “inactive”.

In the case of `CCC(Cc1c(I)cc(I)c(O)c1I)C(=O)O` (stereo not drawn), the Potency result was “inactive”.

Turning to `CC(CN(C)C)CN1c2ccccc2S(=O)(=O)c2ccccc21` (stereo not drawn), the Potency result is “inactive”.

Turning to `COc1cc2c(cc1OC)[C@@H](c1ccccc1)CN(C)CC2`, the Potency entry was “inactive”.

Turning to `NCCCC[C@H](N)C(=O)O`, the Potency result was “inactive”.

As to `CCCC(=O)N1CCCN(c2nc(N)c3cc(OC)c(OC)cc3n2)CC1`, the Potency entry was “inactive”.

On to `CCCOc1cc(N)ccc1C(=O)OCCN(CC)CC`, for which the Potency result is “inactive”.

Regarding `CC(C)CCC[C@@H](C)[C@H]1CC(=O)C2=C3CC[C@H]4C[C@@H](O)CC[C@]4(C)[C@H]3CC[C@@]21C`, the Potency entry was “inactive”.

On to `CCC(CN)CC(C)CCNCC(O)CNCC(C)CC(CC)CN` (stereo not drawn), for which the Potency entry was “inactive”.

Take `OCC(O)COc1ccc(Cl)cc1` (stereo not drawn): the Potency result was “inactive”.

Regarding `N[C@@H](C(=O)N[C@@H]1C(=O)N2C(C(=O)O)=C(CSc3cn[nH]n3)CS[C@H]12)c1ccc(O)cc1`, the Potency entry was “inactive”.
